GRIN3A LBD mod: modulates the human NR3A ligand-binding domain. NR3A LBD differential scanning fluorimetry, Tm shift; 0% = protein alone, 100% = glycine-bound protein. Tm shift relative to glycine control, % at 25 µM. AID 1259313. 340,000 tested, 2.5% active;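 active means melting temperature shift of at least 10% of the positive control shift, at one fixed dose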
FAS TE block: inhibitors of human fatty acid synthase thioesterase domain | AID 602261 | recombinant FAS-TE, OMFH fluorogenic substrate, fluorescence endpoint | 360,000 tested, 0.67% active | inhibition, % at 15 µM | P49327;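 active means compounds whose normalised, plate-corrected inhibition of enzyme fluorescence in the single-dose primary screen is 50% or more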;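 further: 0% = DMSO with enzyme and 100% = substrate without enzyme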
MPTP block: permeability transition pore inhibition; isolated mouse mitochondria, Ca2+ swelling absorbance, 30 min; inhibition, % at 10 µM; 360,000 tested, 1.4% active;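 active means inhibition of 50% or more, scaled per plate between neutral and stimulator controls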;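 further: 0% = DMSO wells given calcium and 100% = 1 mM EGTA wells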
beta cell repl: inducers of beta-cell replication in MIN6 cells. proliferation, % at 10 µM. MIN6 cells proliferation, ATPlite luminescence, 48 h; cells starved in 0.2% serum; 100% = growth in 10% serum. AID 2380. 330,000 tested, 0.29% active;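 active means compounds whose signal lies at least 3.5 SD above the mean of all wells on their plate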;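 further: 0% = DMSO-treated cells in low-serum medium and 100% = 10% serum control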
pCIP destab: p/CIP protein destabilization; Q05BA5; F442A p/CIP-EGFP cells, EGFP fluorescence, 16 h; decrease of EGFP signal, % at 10 µM; 290,000 tested, 0.01% active;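 active means EGFP signal decrease of at least 30% at 10 µM or well 3 SD below plate mean, unless failing retest; inactive means the rest, including hits failing retest or dose response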
The depositor's hits bear a star; . = no result shown. A selection: hits, their analogues and other compounds. The true share with any hit is near 4.1%.

SMILES	GRIN3A LBD mod	FAS TE block	MPTP block	beta cell repl	pCIP destab
Cc1cc(C(=O)N/N=C/c2ccc(OCc3ccccc3)cc2)c(C)o1	14*	18	0	-4	0
Cc1nc2c(N=Nc3ccccc3F)c(N)nn2c(N)c1C#N	15*	-2	-2	-2	-3
Cc1cccc(-c2cc(N)n(-c3ccccc3)n2)c1	31*	2	0	.	13
COc1ccc2c(c1)C(=O)O[C@@H](c1ccccc1)C[C@@H](O)C(=O)CC2	.	-8	0	.	.
COC(=O)NNC(=O)c1ccc(Cl)cc1Cl	-1	-8	0	-1	2
O=C(c1ccco1)N1CCN(C2CN(Cc3ccc([N+](=O)[O-])cc3)S(=O)(=O)C2)CC1 (stereo unspecified)	.	-3	-2	.	.
CSc1nnc(-c2cc3ccccc3cc2O)n1C	1	-5	0	-2	9
O=C1NC(c2ccccc2)(C(F)(F)F)C(=O)N1Cc1cccnc1 (stereo unspecified)	20*	-9	-3	-2	6
CCOC(=O)c1c(C)[nH]c(C(=O)OCC(=O)Nc2cc(Cl)ccc2OC)c1C	-5	-3	2	0	-3
CCCNC(=O)C1(C)CCCN(C(=O)COCc2ccccc2)C1 (stereo unspecified)	.	-5	0	.	.
CCn1cc(/C=N\NC(=O)c2ccc3c(c2)c(C)c(C)n3Cc2ccccc2)c(C)n1	19*	8	-1	-1	7
C(=C\c1ccccc1)/CN1CCN(C(c2nnnn2-c2ccc3c(c2)OCCO3)C2CC2)CC1 (stereo unspecified)	.	4	1	.	.
CCCC(=O)Nc1cccc(-c2cn3cccnc3n2)c1	1	-6	-2	-2	13
COc1cc2nc(NC(=O)c3ccco3)sc(=O)c2cc1OC	15*	-3	4	-3	0
CCCCNC(=O)c1nc(-c2cccs2)oc1-c1ccc(Cl)cc1	.	.	2	.	.
Cc1ccc2nc(N(CCN(C)C)C(=O)c3ccc4ccccc4c3)sc2c1	12*	19	0	0	3
CC1(C)Cc2c(cnn2-c2ccc(F)cc2)C(NC(=O)CN2CCCCC2=O)C1 (stereo unspecified)	0	-3	-1	0	-10
O=C(NCc1cccnc1)c1cc(C2CCCN(C(=O)c3cccc(O)c3)C2)on1 (stereo unspecified)	.	-3	18	.	.
CCOC(=O)c1cc(C)n(S(=O)(=O)c2ccc(C)cc2)c1C	14*	17	0	0	9
COCc1cc(Sc2ccc(Cl)cc2)nc(-c2ccccc2)n1	0	26	2	-3	5
Cc1nc2nc(C)c(NS(=O)(=O)c3ccc(Cl)s3)c(=O)n2[nH]1	1	-6	0	0	11
CC(=O)Nc1cc(C(=O)N2CCCC2)ccc1S(=O)(=O)c1ccc(C)cc1	0	-3	-1	-1	-15
O=S(=O)(c1ccccc1)c1cnn2c(C(F)(F)F)cc(-c3ccc(F)cc3)nc12	14*	-5	4	2	-1
Cc1ccc(OCc2nnc(SCC(=O)N3CCOCC3)n2C)cc1	16*	-4	0	-2	1
C=CCn1c(C)cc(C2=NNC(=Nc3ccc(C)cc3)SC2)c1C	1	-20	1	0	7
SMILES	GRIN3A LBD mod	FAS TE block	MPTP block	beta cell repl	pCIP destab
Cc1onc(-c2ccccc2)c1C(=O)NNC(=S)NC(=O)c1ccc2c(c1)OCO2	-4	0	4	-2	-3
CC1CCc2c(sc(NC(=O)Cn3nc(C(F)(F)F)c4c3CCCCC4)c2C#N)C1 (stereo unspecified)	16*	-2	16	-3	1
ClCc1csc(-c2ccc(Cl)cc2)n1	13*	6	0	-2	-3
Cn1c(=O)c2c(ncn2CC(O)CNc2ccc(Br)cc2)n(C)c1=O (stereo unspecified)	23*	14	11	-2	-5
O=C(c1ccc(S(=O)(=O)Nc2cccc(C(F)(F)F)c2)cc1)N1CCC1	16*	-4	0	1	-12
Cc1nc(Cl)cc(N/N=C/c2ccc(O)cc2)n1	26*	-1	3	-3	-6
Cc1ccccc1C(=O)N1CCC1(C)C(=O)NC(C)C (stereo unspecified)	.	-7	1	.	.
C[C@H]1COc2cc(N(C)CCO)ccc2S(=O)(=O)N1	.	-12	-2	.	.
O=[N+]([O-])c1cccc(N/N=C/c2cccc(O)c2O)c1	21*	22	-3	-5	-4
Nc1ccc(C23CC4CC(CC(O)(C4)C2)C3)cc1	17*	1	-1	0	-17
CSc1ccccc1C(=O)Nc1ccc2c(c1)CCC2	10*	3	1	-1	-1
O=C(NCCCN1CCCC1=O)c1ccc(S(=O)(=O)Nc2cccc(C(F)(F)F)c2)cc1	-1	-6	0	0	.
CCCCN(Cc1cc2cc(OC)ccc2[nH]c1=O)C(=O)c1ccccn1	13*	-4	1	-3	-19
Cc1ccc(NC(=O)c2ccccc2OCC(=O)c2ccccc2)cc1	10*	26	7	-1	-1
COc1cccc(-c2c(C(=O)N/N=C/c3ccc(C)s3)nnn2-c2nonc2N)c1	13*	7	-1	0	-14
O=C(CSc1nc(-c2ccc(F)cc2)nc2c1Cc1ccccc1O2)Nc1ccc(C(=O)O)cc1	33*	11	0	.	4
N#CCCN1CCN(C2=NC(=O)/C(=C\c3cccs3)S2)CC1	0	-7	-2	-3	12
C=CCNc1ncnc2c1[nH]c1ccccc12	-1	-7	1	-2	-11
CC(C)c1ccc2[nH]c(O)c(N=NC(=O)c3cccc(S(=O)(=O)Nc4ccc(Cl)cc4)c3)c2c1	43*	1	0	-1	-3
O=C(O)c1ccc(NC(=S)NC(=O)c2ccc3ccccc3c2)cc1	17*	-2	0	-3	0
COc1ccc(/C=C/c2nc(N)nc(-c3ccccc3O)n2)cc1	72*	2	-13	0	2
CC(C)=CCc1c(O)ccc2c1OC(c1ccc(O)c(O)c1)CC2=O (stereo unspecified)	-4	-2	3	-3	-10
CCN1CCN(c2ccc(S(=O)(=O)N3CCCCC3)cc2NC(=O)/C=C/c2ccc(OC)c(OC)c2)CC1	3	-2	2	-7	.
CCOC(=O)[C@]12CCCC=C1N(Cc1ccccc1)C(=O)[C@H](CC(=O)N1CCC(c3ccccc3)CC1)C2	.	.	0	.	.
COc1ccccc1CNC(=O)c1nn(C)c2c1CS(=O)(=O)c1ccccc1-2	18*	9	-2	-1	8
CC(=O)Nc1ccc(NS(=O)(=O)c2ccc(-c3cnc(C4CC4)o3)cc2)cc1	-3	0	-2	1	-21
Cc1nnc(C)n1N	0	-5	0	-2	12
